The values below come from PubChem BioAssay.

The structures appear in SMILES notation. Active and inactive are the calls of the source. Cut-off read from the data, not from the text of the source, unless noted: active = inhibition above about 33%; inactive = the rest.

For assay [1], the target named is Nuclear receptor coactivator 3 (Homo sapiens) (UniProt Q9Y6Q9). The experiment in a line: SRC3 coactivator transcriptional activity inhibitors, confirmation, cell-based, luminescence, quadruplicate (AID 588792;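 active = mean inhibition over 43.08%, the solvent-only control mean plus 3 SD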;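 note: 0% = DMSO treated cells and 100% = gossypol at 36 µM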). Particulars: HEK293 GAL4-SRC3 luciferase reporter, at 3.6 µM, active compounds read high.
In assay [2] the test system is transactivating tegument protein VP16 (Human herpesvirus 1), Gal4-VP16 luciferase reporter. In words: VP16 transactivation inhibitors, counter-screen for SRC3 inhibitor project, cell-based, luminescence, high throughput (AID 588794; in the data active = inhibition above about 30%). The settings on record: mammalian cells, VP16-driven luciferase reporter luminescence; at 3.6 µM; active compounds read high. For orientation: Counterscreens check selectivity or assay interference.

Assay [3] deals with Nuclear receptor coactivator 1 (Homo sapiens) (UniProt Q15788). The experiment in a line: SRC1 coactivator transcriptional activity inhibitors, confirmation, cell-based, luminescence, quadruplicate (AID 588820;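 active = mean inhibition above 46.68%, the untreated control wells mean plus 3 SD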;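 note: 0% = DMSO wells and 100% = gossypol 36 µM treated wells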). The settings on record: HEK293 GAL4-SRC1 luciferase reporter, at 3.6 µM, active compounds read high. In general terms: A reporter such as luciferase makes a cellular process visible.

A short description of assay [4]: VP16 transactivation inhibitors, counter-screen for SRC1 inhibitor project, cell-based, luminescence, high throughput (AID 588824; in the data active = inhibition above about 25%). Particulars: cell-based VP16 transactivation luciferase luminescence; at 3.6 µM; active compounds read high.
The nature of assay [5]: StAR promoter reporter inhibitors, counter-screen for LRH-1 inverse agonist project, cell-based, luminescence, high throughput (AID 651611; in the data active = inhibition above about 28%). Particulars: StAR promoter luciferase reporter counterscreen, at 3.6 µM, active compounds read high.
For assay [6], the target named is Nuclear receptor subfamily 5 group A member 2 (Homo sapiens) (UniProt O00482). The experiment in a line: LRH-1 (NR5A2) inverse agonists, retest, confirmation, cell-based, luminescence (AID 651613; in the data active = inhibition above about 42%;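 note: HEK293T cells co-transfected with LRH-1 and StAR promoter luciferase reporter; 0% = vehicle wells and 100% = parental cells lacking receptor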). Particulars: cell-based LRH-1 luciferase reporter, inverse agonism; at 3.6 µM; active compounds read high.
Assay [7] concerns the target Steroidogenic factor 1 (Homo sapiens) (UniProt Q13285). In words: SF1 (NR5A1) inverse agonists, counter-screen for LRH-1 inverse agonist project, cell-based, luminescence, high throughput (AID 651614; in the data active = inhibition above about 44%;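 note: cells cotransfected with StAR promoter reporter and SF1 expression vector; 0% = vehicle on cells with receptor and 100% = vehicle on cells lacking receptor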). Particulars: cell-based SF1 luciferase reporter, at 3.6 µM, active compounds read high.
The nature of assay [8]: VP16 transactivation reporter inhibitors, counter-screen for LRH-1 inverse agonist project, cell-based, luminescence, high throughput (AID 651615). The settings on record: Gal4-VP16 luciferase reporter cells, at 3.6 µM, active compounds read high.

Chain of Nuclear receptor coactivator 1 (Homo sapiens) (Q15788 whole entry, looked up, the tested form may be a part): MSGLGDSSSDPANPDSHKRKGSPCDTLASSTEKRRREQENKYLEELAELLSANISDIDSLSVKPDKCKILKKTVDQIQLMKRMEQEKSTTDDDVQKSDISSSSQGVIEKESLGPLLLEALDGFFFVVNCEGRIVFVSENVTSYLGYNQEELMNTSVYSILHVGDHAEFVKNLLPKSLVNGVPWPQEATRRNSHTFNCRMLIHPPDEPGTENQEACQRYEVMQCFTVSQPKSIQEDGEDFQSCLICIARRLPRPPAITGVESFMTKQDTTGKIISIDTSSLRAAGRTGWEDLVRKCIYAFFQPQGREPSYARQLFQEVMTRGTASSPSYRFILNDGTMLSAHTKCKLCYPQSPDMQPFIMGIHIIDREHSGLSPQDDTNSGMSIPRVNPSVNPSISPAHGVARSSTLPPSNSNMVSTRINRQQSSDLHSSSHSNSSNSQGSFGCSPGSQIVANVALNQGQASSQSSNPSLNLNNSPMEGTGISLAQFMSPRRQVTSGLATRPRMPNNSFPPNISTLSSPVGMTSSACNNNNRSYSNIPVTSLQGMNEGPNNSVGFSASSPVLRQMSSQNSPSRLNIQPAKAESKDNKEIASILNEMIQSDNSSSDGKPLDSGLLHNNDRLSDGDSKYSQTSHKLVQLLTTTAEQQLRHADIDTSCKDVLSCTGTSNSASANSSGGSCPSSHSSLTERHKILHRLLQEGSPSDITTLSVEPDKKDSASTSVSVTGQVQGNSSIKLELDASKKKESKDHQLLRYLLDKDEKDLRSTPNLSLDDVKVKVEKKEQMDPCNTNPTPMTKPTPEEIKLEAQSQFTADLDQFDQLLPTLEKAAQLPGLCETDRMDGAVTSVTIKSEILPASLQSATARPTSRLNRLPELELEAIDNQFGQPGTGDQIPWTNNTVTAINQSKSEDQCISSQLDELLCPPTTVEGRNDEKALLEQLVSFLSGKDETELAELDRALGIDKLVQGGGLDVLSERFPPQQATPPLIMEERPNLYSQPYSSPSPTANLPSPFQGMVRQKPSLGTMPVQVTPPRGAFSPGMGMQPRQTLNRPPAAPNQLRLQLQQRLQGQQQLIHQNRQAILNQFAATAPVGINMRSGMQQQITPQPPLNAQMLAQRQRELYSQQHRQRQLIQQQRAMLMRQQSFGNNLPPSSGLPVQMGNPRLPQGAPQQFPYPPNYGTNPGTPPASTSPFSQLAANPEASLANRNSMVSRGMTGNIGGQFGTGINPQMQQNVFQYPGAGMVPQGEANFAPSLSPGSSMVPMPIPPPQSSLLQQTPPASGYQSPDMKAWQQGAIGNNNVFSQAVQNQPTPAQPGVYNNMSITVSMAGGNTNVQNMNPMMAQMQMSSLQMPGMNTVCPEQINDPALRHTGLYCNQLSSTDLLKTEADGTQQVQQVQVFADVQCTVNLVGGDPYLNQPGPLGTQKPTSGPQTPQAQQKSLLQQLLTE
Chain of Nuclear receptor coactivator 3 (Homo sapiens) (Q9Y6Q9 whole entry, looked up, the tested form may be a part): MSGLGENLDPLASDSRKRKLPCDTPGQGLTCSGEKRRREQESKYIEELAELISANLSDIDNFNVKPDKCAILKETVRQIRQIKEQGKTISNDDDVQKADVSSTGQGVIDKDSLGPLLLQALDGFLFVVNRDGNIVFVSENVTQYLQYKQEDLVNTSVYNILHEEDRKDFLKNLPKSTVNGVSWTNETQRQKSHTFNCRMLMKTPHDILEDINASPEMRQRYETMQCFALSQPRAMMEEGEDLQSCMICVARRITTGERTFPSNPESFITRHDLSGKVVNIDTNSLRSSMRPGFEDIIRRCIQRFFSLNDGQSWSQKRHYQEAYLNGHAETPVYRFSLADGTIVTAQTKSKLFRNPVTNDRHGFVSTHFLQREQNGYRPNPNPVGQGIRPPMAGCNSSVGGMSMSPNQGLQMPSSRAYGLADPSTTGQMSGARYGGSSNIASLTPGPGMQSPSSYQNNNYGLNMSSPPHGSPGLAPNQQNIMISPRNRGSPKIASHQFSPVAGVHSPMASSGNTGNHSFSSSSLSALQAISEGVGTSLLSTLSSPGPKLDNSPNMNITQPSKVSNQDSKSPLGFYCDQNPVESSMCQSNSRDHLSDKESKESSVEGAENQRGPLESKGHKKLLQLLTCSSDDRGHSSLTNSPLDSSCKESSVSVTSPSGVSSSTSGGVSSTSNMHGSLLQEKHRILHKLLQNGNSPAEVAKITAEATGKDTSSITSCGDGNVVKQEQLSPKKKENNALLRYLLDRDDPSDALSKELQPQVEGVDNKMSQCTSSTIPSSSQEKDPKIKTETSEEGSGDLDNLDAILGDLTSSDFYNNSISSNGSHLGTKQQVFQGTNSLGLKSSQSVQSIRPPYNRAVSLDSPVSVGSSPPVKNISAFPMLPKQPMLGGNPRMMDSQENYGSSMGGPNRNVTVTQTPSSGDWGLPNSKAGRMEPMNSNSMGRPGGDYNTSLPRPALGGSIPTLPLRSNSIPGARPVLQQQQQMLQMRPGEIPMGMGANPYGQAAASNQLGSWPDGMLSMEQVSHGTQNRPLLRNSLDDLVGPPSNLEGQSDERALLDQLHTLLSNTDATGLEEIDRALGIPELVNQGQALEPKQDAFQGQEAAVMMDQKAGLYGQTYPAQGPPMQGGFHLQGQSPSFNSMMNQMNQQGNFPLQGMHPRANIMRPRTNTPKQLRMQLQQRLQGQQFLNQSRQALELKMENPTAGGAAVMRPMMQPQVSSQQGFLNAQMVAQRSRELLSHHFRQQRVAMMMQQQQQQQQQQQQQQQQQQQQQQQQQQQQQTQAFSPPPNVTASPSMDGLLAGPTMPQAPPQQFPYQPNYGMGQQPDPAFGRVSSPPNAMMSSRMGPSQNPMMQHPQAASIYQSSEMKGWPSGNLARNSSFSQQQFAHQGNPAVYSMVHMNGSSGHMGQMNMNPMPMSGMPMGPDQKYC
Chain of Nuclear receptor subfamily 5 group A member 2 (Homo sapiens) (O00482 whole entry, looked up): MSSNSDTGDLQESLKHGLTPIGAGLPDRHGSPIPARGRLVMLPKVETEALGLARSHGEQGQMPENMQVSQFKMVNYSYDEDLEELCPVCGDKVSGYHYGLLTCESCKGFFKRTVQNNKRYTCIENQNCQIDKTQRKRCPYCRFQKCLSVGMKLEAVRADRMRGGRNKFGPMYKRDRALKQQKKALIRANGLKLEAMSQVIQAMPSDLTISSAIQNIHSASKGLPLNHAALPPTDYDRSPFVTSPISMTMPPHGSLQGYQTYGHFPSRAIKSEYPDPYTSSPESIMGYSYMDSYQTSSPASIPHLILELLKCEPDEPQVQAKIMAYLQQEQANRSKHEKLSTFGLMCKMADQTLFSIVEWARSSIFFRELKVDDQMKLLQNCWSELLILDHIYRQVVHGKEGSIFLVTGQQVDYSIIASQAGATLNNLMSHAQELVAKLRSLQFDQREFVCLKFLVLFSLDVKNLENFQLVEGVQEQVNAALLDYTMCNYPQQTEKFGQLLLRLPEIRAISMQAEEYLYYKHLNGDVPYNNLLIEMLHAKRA
Chain of Steroidogenic factor 1 (Homo sapiens) (Q13285 whole entry, looked up, the tested form may be a part): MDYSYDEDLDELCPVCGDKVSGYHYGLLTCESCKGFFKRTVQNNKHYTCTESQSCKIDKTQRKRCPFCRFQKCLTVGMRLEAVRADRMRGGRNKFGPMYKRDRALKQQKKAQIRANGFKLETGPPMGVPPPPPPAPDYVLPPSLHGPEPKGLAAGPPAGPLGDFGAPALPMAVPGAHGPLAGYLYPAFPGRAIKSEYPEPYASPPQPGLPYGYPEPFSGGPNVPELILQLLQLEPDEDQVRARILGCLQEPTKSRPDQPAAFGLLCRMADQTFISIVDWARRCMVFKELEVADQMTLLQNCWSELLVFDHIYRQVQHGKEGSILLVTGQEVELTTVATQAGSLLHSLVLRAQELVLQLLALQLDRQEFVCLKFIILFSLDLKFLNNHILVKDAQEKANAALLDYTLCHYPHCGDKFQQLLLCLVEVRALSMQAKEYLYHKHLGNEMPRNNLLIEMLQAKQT

By inhibition is commonly meant the drop in the measured response relative to a control, in per cent. Take `O=C1[C@@H]2Cc3c([nH]c4ccccc34)C(c3ccc([N+](=O)[O-])cc3)N2C(=O)CN1C1CC1` (stereo partly drawn): the inhibition in assay [1] was 63.7% (active); in assay [2] it was 64% (active); in assay [3], 62.3% (active); in assay [4] it was 62.6% (active); in assay [5], 60.7% (active); in assay [6] it was 67.9% (active). Moreover, the inhibition in assay [7] is 71.4% (active); in assay [8], 75.7% (active).

In the case of `CCN(CC)c1ccc(/C=C/c2cccc[n+]2C)c(OC)c1`, the inhibition in assay [1] is 48.1% (active); in assay [2], 75% (active); in assay [3] it was 52.2% (active); in assay [4] it was 77.1% (active); in assay [5], 73.3% (active); in assay [6], 106% (active). Further, the inhibition in assay [7] was 91.8% (active); in assay [8], 85.7% (active).

`N=c1ccn(CC(=O)c2ccc(-c3ccccc3)cc2)cc1`: the inhibition was 37% (inactive) in assay [1]; 43.3% (active) in assay [2]; 26.1% (inactive) in assay [3]; 57.5% (active) in assay [4]; 46.2% (active) in assay [5]; 92.8% (active) in assay [6]. In addition, the results for the inhibition in assay [7] and in assay [8] were 76.3% (active) and 76.5% (active), respectively.

`COC1C=CC=C(C)C(=O)NC2=CC(=O)C(N)=C(CC(C)CC(OC)C(O)C(C)C=C(C)C1OC(N)=O)C2=O` (stereo not drawn): the inhibition is 78.9% (active) in assay [1]; 81.6% (active) in assay [2]; 18.4% (inactive) in assay [3]; 82.3% (active) in assay [4]; 73.2% (active) in assay [5]; 93.7% (active) in assay [6]. Besides, the inhibition in assay [7] is 85.5% (active); in assay [8], 85.7% (active).

On to `Brc1ccc2c(c1)CN1CCCC1=N2`, for which the inhibition is 15.1% (inactive) in assay [1]; 31.6% (active) in assay [2]; 9.34% (inactive) in assay [3]; 28% (active) in assay [4]; 30.9% (active) in assay [5]; 42.2% (active) in assay [6]. Also, the values for the inhibition in assay [7] and in assay [8] were 30.6% (inactive) and 42.4% (active), respectively.

As for `CN(Cc1ccccc1)C1=CC(=[N+]2CCCC2)CC(C)(C)C1`, the inhibition in assay [1] is 64.6% (active); in assay [2] it was 67.9% (active); in assay [3] it was 7.51% (inactive); in assay [4], 63.1% (active); in assay [5], 44.2% (active); in assay [6], 109% (active). For the same compound, the inhibition in assay [7] is 79.9% (active); in assay [8], 89.6% (active).

For `Cc1nc2cc(NCc3nc4ccccc4n3Cc3ccccc3)ccc2n1C`, the inhibition in assay [1] is -99.3% (inactive); in assay [2], -51.2% (inactive); in assay [3], -116% (inactive); in assay [4], -72.9% (inactive); in assay [5], -136% (inactive); in assay [6] it was -185% (inactive). Also, the inhibition in assay [7] is -209% (inactive); in assay [8], -111% (inactive).

Turning to `Cc1cccc2sc(NNC(=O)c3ccc(S(=O)(=O)N4CC(C)CC(C)C4)cc3)nc12` (stereo not drawn), the inhibition in assay [1] was 31% (inactive); in assay [2] it was 23.7% (inactive); in assay [3] it was 32.8% (inactive); in assay [4], 34% (active); in assay [5], 25% (inactive); in assay [6] it was 45% (active). Moreover, the inhibition in assay [7] was 36.2% (inactive); in assay [8], 40.9% (active).

For `CC(=NNC(=S)Nc1ccc(C)cc1)c1ccccn1`, the inhibition in assay [1] was 59% (active); in assay [2], 69.9% (active); in assay [3], 46.8% (active); in assay [4], 66% (active); in assay [5], 66.1% (active); in assay [6], 68.7% (active). Besides, the inhibition is 85.4% (active) in assay [7] and 52.6% (active) in assay [8].

Turning to `Cn1cnc([N+](=O)[O-])c1Sc1nc(N)nc2c1ncn2C1OC(CO)C(O)C1O` (stereo not drawn), the inhibition in assay [1] is 43.8% (active); in assay [2] it was 14.7% (inactive); in assay [3] it was -6.11% (inactive); in assay [4] it was 9.12% (inactive); in assay [5] it was 56.1% (active); in assay [6], 52% (active). The inhibition in assay [7] was 24.3% (inactive); in assay [8], 45.1% (active).

`Nc1ncn([C@@H]2O[C@H](CO)[C@@H](O)[C@H]2O)c(=O)n1`: the inhibition in assay [1] is 76.7% (active); in assay [2], 57.1% (active); in assay [3], -17.7% (inactive); in assay [4], 45.7% (active); in assay [5], 69.6% (active); in assay [6], 90.2% (active). The values for the inhibition in assay [7] and in assay [8] were 82.3% (active) and 80.9% (active), respectively.

In the case of `COc1cccc(/C=N/NC(=O)c2c(C)nc3ccc(Cl)cn23)c1O`, the inhibition is 79.3% (active) in assay [1]; 78.5% (active) in assay [2]; 75.2% (active) in assay [3]; 73.9% (active) in assay [4]; 86.7% (active) in assay [5]; 102% (active) in assay [6]. In addition, the figures for the inhibition in assay [7] and in assay [8] were 88.4% (active) and 83.5% (active), respectively.

`CC[C@H]1CN2CCc3cc(OC)c(OC)cc3C2C[C@@H]1C[C@H]1NCCc2cc(OC)c(OC)cc21` (stereo partly drawn): the inhibition was 97.5% (active) in assay [1]; 96% (active) in assay [2]; 91.5% (active) in assay [3]; 94.6% (active) in assay [4]; 95.7% (active) in assay [5]; 110% (active) in assay [6]. Moreover, the inhibition in assay [7] was 98% (active); in assay [8], 97.2% (active).

As for `Cc1c(P(=S)(c2ccccc2)c2ccccc2)[n+]2ccccc2n1C/C=C/c1ccccc1`, the inhibition was 20.6% (inactive) in assay [1]; 36.9% (active) in assay [2]; 26% (inactive) in assay [3]; 54.4% (active) in assay [4]; 44.7% (active) in assay [5]; 90.6% (active) in assay [6]. The results for the inhibition in assay [7] and in assay [8] were 51.4% (active) and 60.5% (active), respectively.

For the compound `CC1(C)N=C(N)N=C(N)N1CCCCc1ccccc1`, the inhibition was 45.9% (active) in assay [1]; 24.4% (inactive) in assay [2]; 56.8% (active) in assay [3]; 30.3% (active) in assay [4]; 61.4% (active) in assay [5]; 48.8% (active) in assay [6]. In addition, the inhibition in assay [7] is 38.2% (inactive); in assay [8], 35.7% (active).

As to `CCN1/C(=C/c2ccc3ccccc3[n+]2CC)C=Cc2ccccc21`, the inhibition is 74% (active) in assay [1]; 86.2% (active) in assay [2]; 55.5% (active) in assay [3]; 84.7% (active) in assay [4]; 78.7% (active) in assay [5]; 110% (active) in assay [6]. Moreover, the inhibition in assay [7] was 93% (active); in assay [8], 89.3% (active).
